Measured values published in paper PMC7862700, “An all-to-all approach to the identification of sequence-specific readers for epigenetic DNA modifications on cytosine”.

Assays:
Test in all cases: DAPPL (digital affinity profiling via proximity ligation, sequencing); 10 mM Tris-HCl pH 7.5, 50 mM NaCl, 1 mM DTT, 4% glycerol, room temperature, 30 min; GST-TFs on glutathione beads, 16-mer random dsDNA library, 0.1% formaldehyde crosslink after washing; high values mean tight binding
[1] = target: T1, FEV (Homo sapiens, UniProt Q99581 1-238); conditions: protein: recombinant; tags: N-terminal GST; dsDNA, one strand shown
T1 sequence: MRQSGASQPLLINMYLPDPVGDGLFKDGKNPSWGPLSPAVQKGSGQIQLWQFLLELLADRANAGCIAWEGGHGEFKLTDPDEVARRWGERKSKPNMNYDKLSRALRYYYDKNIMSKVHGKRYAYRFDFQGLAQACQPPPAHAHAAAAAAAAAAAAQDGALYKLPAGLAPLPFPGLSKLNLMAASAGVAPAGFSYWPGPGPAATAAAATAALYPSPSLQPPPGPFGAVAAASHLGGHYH
Method in brief: (§1)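 Binding signal is defined as a hexamer's read frequency for one factor over its frequency for the tag-only sample. To obtain reads, GST-fused human transcription factors were expressed in yeast, captured on glutathione beads, barcoded with DNA and pooled with that sample. Pools met 200 nmole of a 16-mer random double-stranded DNA library in Tris/NaCl/DTT/glycerol buffer for 30 min at room temperature before washing, 0.1% formaldehyde crosslinking, proximity ligation (BsaI/T4 ligase, 1 h, 37 °C), PCR and Illumina NextSeq500 sequencing.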

[2] = target: ETV5 (Homo sapiens, UniProt P41161 1-510); conditions: protein: recombinant; tags: N-terminal GST; dsDNA, one strand shown
Sequence of ETV5 (P41161 whole entry): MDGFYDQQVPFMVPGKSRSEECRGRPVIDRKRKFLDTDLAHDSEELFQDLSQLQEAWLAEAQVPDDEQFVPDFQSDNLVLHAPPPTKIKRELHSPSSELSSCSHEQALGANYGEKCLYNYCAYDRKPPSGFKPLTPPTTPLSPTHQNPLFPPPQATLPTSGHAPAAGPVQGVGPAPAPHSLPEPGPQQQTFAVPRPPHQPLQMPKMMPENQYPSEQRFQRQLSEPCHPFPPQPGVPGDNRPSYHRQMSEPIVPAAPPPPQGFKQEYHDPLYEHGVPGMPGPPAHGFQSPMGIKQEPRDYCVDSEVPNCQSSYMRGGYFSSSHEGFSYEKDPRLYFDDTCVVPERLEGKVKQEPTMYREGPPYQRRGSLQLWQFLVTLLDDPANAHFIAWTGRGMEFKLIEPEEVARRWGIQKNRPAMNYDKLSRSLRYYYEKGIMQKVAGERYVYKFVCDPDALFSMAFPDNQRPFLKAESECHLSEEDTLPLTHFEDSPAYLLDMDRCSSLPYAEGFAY
Method in brief: as §1

[3] = target: HSF1 (Homo sapiens, UniProt Q00613 1-529); conditions: protein: recombinant; tags: N-terminal GST; chain copies: 3; dsDNA, one strand shown
Sequence of HSF1 (Q00613 whole entry): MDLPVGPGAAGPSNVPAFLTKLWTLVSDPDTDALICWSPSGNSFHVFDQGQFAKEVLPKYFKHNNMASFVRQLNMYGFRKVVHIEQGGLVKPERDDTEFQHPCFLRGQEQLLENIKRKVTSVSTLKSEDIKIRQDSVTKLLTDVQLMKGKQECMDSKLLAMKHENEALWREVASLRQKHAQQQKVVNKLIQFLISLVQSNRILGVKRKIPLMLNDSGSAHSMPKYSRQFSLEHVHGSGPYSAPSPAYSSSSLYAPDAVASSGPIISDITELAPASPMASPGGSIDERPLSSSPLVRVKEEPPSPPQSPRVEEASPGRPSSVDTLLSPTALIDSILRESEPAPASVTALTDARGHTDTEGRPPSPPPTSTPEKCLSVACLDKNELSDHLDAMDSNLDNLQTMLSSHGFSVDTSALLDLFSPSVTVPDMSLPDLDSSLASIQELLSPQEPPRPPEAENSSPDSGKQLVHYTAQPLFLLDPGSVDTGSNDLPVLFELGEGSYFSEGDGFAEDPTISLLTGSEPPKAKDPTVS
Method in brief: as §1

[4] = target: T2, SPIC (Homo sapiens, UniProt Q8N5J4 1-248); conditions: protein: recombinant; tags: N-terminal GST; dsDNA, one strand shown
T2 sequence: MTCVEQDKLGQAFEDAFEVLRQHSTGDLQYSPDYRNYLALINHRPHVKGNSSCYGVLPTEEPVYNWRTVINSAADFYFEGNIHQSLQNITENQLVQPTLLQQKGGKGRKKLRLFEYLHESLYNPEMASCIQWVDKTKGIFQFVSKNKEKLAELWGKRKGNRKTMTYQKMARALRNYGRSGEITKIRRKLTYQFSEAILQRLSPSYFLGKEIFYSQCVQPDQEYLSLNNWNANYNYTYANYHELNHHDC
Method in brief: as §1

[5] = target: ELF4 (Homo sapiens, UniProt Q99607 1-663); conditions: protein: recombinant; tags: N-terminal GST; dsDNA, one strand shown
Sequence of ELF4 (Q99607 whole entry): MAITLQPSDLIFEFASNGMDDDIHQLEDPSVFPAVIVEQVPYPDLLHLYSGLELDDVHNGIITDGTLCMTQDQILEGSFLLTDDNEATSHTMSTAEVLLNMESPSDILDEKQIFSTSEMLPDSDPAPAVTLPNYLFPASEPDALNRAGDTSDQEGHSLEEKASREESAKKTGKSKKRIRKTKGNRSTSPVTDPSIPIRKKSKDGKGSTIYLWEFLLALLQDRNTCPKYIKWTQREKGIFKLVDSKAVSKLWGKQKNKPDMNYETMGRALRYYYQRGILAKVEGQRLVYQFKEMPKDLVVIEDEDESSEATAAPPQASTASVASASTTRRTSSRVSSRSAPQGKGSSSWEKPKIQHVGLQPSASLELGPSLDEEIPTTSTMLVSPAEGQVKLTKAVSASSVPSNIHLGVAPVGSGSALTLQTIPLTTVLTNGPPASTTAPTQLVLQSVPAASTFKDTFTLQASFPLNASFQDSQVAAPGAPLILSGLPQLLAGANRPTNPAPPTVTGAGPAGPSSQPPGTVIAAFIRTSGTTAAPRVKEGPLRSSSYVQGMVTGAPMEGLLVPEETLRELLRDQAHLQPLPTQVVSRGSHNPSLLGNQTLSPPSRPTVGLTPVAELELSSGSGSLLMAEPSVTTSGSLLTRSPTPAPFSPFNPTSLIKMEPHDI
Method in brief: as §1

[6] = target: T3, ELK4 (Homo sapiens, UniProt P28324-2 1-405); conditions: protein: recombinant; tags: N-terminal GST; dsDNA, one strand shown
T3 sequence: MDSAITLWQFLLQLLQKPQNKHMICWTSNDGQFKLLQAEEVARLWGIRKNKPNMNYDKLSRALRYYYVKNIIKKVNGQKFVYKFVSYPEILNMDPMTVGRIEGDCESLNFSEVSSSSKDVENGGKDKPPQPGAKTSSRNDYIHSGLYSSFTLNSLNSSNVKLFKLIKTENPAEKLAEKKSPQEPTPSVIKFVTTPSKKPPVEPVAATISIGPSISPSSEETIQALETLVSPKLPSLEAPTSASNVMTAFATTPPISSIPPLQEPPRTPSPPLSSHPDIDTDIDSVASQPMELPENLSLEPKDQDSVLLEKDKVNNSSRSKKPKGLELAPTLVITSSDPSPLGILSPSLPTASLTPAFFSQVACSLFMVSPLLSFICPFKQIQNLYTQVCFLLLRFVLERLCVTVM
Method in brief: as §1

[7] = target: T4, ETV2 (Homo sapiens, UniProt O00321 1-342); conditions: protein: recombinant; tags: N-terminal GST; dsDNA, one strand shown
T4 sequence: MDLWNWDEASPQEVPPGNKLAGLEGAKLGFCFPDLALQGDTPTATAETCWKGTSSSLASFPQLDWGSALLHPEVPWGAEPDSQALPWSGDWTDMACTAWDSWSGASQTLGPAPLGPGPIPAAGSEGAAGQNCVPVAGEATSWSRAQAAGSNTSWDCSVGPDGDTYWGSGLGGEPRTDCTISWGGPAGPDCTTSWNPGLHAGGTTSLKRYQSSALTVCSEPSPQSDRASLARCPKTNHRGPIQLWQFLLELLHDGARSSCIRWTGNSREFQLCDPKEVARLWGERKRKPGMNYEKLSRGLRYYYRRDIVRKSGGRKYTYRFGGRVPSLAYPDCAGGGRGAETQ
Method in brief: as §1

[8] = target: T5, ELF3 (Homo sapiens, UniProt P78545 1-371); conditions: protein: recombinant; tags: N-terminal GST; dsDNA, one strand shown
T5 sequence: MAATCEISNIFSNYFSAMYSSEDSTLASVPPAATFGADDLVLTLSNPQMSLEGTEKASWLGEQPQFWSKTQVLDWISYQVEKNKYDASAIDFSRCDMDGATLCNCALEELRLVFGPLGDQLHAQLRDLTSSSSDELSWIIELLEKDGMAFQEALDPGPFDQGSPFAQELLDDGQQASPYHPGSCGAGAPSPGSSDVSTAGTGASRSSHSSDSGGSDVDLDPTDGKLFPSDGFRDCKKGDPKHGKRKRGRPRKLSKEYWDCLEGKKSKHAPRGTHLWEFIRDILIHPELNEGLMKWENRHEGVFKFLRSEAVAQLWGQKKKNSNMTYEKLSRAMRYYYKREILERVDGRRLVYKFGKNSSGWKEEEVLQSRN
Method in brief: as §1

[9] = target: CRX (Homo sapiens, UniProt O43186 1-299); conditions: protein: recombinant; tags: N-terminal GST; dsDNA, one strand shown
Sequence of CRX (O43186 whole entry): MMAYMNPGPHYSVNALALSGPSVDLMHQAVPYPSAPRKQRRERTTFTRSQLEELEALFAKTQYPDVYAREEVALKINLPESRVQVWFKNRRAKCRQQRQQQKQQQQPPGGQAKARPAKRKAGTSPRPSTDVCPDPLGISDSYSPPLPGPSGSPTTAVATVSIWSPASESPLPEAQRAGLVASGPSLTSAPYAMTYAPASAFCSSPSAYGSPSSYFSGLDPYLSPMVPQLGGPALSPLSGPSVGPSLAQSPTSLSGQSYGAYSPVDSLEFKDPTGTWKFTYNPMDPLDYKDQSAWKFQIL
Method in brief: as §1

[10] = target: ETV1 (Homo sapiens, UniProt P50549 1-477); conditions: protein: recombinant; tags: N-terminal GST; dsDNA, one strand shown
Sequence of ETV1 (P50549 whole entry): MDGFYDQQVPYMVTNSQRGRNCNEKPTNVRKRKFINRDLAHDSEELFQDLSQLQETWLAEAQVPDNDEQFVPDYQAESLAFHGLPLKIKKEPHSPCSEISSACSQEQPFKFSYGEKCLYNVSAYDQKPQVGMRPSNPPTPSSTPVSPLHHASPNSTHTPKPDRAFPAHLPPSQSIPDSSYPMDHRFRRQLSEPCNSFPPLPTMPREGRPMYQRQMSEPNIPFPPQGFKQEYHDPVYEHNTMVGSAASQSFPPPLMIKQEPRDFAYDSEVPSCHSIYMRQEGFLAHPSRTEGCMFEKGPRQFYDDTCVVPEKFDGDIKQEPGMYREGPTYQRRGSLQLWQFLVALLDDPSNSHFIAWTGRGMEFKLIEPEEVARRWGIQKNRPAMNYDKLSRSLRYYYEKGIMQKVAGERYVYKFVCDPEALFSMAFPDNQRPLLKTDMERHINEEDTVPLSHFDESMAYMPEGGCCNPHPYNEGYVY
Method in brief: as §1

[11] = target: T6, ERF (Homo sapiens, UniProt P50548 1-548); conditions: protein: recombinant; tags: N-terminal GST; dsDNA, one strand shown
T6 sequence: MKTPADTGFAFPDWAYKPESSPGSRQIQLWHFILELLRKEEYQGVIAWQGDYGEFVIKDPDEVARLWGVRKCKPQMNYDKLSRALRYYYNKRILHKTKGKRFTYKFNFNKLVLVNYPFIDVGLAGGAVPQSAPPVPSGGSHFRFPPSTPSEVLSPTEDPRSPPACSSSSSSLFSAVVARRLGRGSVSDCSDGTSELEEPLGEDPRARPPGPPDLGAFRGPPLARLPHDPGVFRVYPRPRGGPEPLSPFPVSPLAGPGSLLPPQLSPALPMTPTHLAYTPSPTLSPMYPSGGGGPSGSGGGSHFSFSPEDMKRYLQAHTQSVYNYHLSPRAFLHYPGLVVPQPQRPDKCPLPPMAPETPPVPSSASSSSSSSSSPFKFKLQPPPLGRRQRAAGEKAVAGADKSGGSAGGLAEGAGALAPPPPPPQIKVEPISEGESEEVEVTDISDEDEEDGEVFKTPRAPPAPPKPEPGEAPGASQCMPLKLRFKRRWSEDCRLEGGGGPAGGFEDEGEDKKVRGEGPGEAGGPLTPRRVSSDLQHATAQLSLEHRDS
Method in brief: as §1

[12] = target: T7, ETV3L (Homo sapiens, UniProt Q6ZN32 1-361); conditions: protein: recombinant; tags: N-terminal GST; dsDNA, one strand shown
T7 sequence: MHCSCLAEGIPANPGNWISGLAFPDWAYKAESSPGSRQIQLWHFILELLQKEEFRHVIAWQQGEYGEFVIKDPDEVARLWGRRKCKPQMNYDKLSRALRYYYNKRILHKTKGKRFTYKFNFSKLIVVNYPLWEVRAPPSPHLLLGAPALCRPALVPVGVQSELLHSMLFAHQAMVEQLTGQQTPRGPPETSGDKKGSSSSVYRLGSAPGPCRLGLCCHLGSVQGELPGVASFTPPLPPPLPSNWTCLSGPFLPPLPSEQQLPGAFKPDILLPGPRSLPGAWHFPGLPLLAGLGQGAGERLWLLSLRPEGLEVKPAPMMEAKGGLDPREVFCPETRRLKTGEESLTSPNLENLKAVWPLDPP
Method in brief: as §1

[13] = target: T8, ETS2 (Homo sapiens, UniProt P15036 1-469); conditions: protein: recombinant; tags: N-terminal GST; dsDNA, one strand shown
T8 sequence: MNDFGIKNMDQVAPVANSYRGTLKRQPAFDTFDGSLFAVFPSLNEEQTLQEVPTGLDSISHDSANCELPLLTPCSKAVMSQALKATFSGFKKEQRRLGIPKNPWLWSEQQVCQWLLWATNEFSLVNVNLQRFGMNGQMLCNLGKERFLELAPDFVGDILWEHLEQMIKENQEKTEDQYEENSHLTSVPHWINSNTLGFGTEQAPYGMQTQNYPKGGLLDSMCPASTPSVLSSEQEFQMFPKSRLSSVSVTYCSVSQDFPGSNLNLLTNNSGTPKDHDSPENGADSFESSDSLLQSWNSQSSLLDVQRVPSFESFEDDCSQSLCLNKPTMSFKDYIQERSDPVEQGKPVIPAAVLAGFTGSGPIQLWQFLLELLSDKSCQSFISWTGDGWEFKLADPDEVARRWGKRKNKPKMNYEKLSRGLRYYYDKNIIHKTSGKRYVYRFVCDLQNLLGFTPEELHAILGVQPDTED
Method in brief: as §1

[14] = target: T9, SPDEF (Homo sapiens, UniProt O95238 1-335); conditions: protein: recombinant; tags: N-terminal GST; dsDNA, one strand shown
T9 sequence: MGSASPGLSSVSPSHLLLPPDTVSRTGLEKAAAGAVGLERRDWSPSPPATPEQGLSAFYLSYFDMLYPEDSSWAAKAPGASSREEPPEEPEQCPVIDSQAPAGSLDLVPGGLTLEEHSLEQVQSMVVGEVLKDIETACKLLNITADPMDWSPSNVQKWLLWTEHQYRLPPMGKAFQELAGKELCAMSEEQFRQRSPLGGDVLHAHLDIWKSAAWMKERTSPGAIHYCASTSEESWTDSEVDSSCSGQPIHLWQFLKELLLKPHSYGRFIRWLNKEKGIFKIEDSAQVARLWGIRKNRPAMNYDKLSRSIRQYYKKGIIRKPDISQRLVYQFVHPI
Method in brief: as §1

[15] = target: T10, ETV7 (Homo sapiens, UniProt Q9Y603 1-341); conditions: protein: recombinant; tags: N-terminal GST; dsDNA, one strand shown
T10 sequence: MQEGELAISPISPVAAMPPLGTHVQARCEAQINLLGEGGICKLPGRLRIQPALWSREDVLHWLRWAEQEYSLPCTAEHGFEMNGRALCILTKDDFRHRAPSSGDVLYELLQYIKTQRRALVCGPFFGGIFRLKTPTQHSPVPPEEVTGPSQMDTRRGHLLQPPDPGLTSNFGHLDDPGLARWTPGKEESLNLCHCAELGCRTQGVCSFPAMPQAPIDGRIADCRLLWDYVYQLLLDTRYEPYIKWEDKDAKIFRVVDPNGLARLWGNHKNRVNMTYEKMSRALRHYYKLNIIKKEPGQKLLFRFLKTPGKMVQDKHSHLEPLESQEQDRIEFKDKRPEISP
Method in brief: as §1

[16] = target: T11, ELF5 (Homo sapiens, UniProt Q9UKW6-2 1-255); conditions: protein: recombinant; tags: N-terminal GST; dsDNA, one strand shown
T11 sequence: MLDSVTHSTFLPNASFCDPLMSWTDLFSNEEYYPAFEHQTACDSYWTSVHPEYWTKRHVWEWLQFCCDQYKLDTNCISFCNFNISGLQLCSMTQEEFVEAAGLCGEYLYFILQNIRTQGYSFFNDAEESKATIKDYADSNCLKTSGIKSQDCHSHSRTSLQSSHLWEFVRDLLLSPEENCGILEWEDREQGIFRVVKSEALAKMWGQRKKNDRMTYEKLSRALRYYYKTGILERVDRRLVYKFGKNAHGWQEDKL
Method in brief: as §1

[17] = target: T12, ETV3 (Homo sapiens, UniProt P41162-2 1-143); conditions: protein: recombinant; tags: N-terminal GST; dsDNA, one strand shown
T12 sequence: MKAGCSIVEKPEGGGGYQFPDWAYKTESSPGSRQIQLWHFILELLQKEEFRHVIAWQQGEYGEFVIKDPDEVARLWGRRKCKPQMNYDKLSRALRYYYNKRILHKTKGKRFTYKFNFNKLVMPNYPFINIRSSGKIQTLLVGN
Method in brief: as §1

[18] = target: ETV6 (Homo sapiens, UniProt P41212 1-452); conditions: protein: recombinant; tags: N-terminal GST; dsDNA, one strand shown
Sequence of ETV6 (P41212 whole entry): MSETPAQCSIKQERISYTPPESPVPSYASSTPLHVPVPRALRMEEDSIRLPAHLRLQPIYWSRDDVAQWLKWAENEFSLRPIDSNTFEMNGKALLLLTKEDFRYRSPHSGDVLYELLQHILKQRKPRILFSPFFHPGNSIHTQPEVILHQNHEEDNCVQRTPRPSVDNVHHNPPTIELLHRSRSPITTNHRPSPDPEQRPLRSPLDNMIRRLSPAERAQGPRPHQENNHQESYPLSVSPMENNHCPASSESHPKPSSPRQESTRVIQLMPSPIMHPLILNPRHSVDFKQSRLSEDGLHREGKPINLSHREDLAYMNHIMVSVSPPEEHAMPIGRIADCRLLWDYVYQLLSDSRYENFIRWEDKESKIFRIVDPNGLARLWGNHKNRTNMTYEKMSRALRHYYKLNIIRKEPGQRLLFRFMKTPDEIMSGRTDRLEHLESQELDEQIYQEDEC
Method in brief: as §1

Q: Which results are given for ATAATT?
A: binding signal [1]: 1.25 fold enrichment (6-mer frequency, TF over GST control); binding signal [2]: 1.37 fold enrichment (6-mer frequency, TF over GST control); binding signal [3]: 1.76 fold enrichment (6-mer frequency, TF over GST control); binding signal [4]: 1.41 fold enrichment (6-mer frequency, TF over GST control); binding signal [5]: 1.25 fold enrichment (6-mer frequency, TF over GST control); binding signal [6]: 1.33 fold enrichment (6-mer frequency, TF over GST control); binding signal [7]: 1.5 fold enrichment (6-mer frequency, TF over GST control); binding signal [8]: 1.34 fold enrichment (6-mer frequency, TF over GST control); binding signal [9]: 2.16 fold enrichment (6-mer frequency, TF over GST control); binding signal [10]: 1.34 fold enrichment (6-mer frequency, TF over GST control); binding signal [11]: 1.33 fold enrichment (6-mer frequency, TF over GST control); binding signal [12]: 1.4 fold enrichment (6-mer frequency, TF over GST control); binding signal [13]: 1.31 fold enrichment (6-mer frequency, TF over GST control); binding signal [14]: 1.23 fold enrichment (6-mer frequency, TF over GST control); binding signal [15]: 1.31 fold enrichment (6-mer frequency, TF over GST control); binding signal [16]: 1.31 fold enrichment (6-mer frequency, TF over GST control); binding signal [17]: 1.32 fold enrichment (6-mer frequency, TF over GST control); binding signal [18]: 1.45 fold enrichment (6-mer frequency, TF over GST control)
